Screening results (PubChem BioAssay)
PHOSPHO1 inh: blocks human PHOSPHO1 phosphatase activity; hit rate 1.1% among 290,000; recombinant PHOSPHO1, absorbance phosphatase assay; Q8TCT1; AID 1565; inhibition, % at 13.3 µM; in the data active means inhibition above about 60%
Target sequence (Q8TCT1 whole entry, looked up): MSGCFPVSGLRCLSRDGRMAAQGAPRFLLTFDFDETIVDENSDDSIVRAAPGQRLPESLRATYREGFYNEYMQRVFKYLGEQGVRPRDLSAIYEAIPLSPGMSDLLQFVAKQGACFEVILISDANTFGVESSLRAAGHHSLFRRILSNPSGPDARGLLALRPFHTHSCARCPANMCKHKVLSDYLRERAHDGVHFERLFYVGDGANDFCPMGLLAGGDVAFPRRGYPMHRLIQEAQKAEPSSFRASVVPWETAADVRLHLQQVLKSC
p97 inhibitor: inhibitors of human p97 ATPase. P55072. recombinant p97 ATPase, Kinase-Glo ATP luminescence, 3 h. inhibition, % at 8 µM. hit rate 0.42% among 220,000; in the data active means inhibition above about 15%
PfM18AAP inh: blocks P. falciparum M18 aspartyl aminopeptidase. recombinant PfM18AAP, H-Glu-NHMec fluorogenic cleavage. inhibition, % at 7.35 µM. hit rate 1.2% among 290,000;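 active means inhibition above the campaign mean inhibition over all tested compounds plus 3 SD, cut at about 28% in these data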
G6PDH counter: inhibits Leuconostoc G6PDH, flagging false hits in G6PDH-based assays; Purified L. mesenteroides G6PDH, diaphorase/resazurin coupled fluorescence, 45 min; inhibition, % at 5 µM; hit rate 0.12% among 200,000; AID 1020; in the data active means inhibition above about 50%
HDAC3 inh: human HDAC3 inhibition; hit rate 0.15% among 320,000; inhibition, % at 8.3 µM; recombinant HDAC3, fluorogenic peptide/trypsin coupled, fluorescence; in the data active means inhibition above about 26%, passing the limit was not always enough
SUMO HTRF inh: blocks human SUMOylation mediated by UBC9. HTRF SUMOylation assay, SAE1/SAE2 + UBC9, in vitro. inhibition, % at 35 µM. hit rate 0.36% among 290,000; in the data active means inhibition above about 50%, passing the limit was not always enough
Target sequence (P63279 whole entry, looked up): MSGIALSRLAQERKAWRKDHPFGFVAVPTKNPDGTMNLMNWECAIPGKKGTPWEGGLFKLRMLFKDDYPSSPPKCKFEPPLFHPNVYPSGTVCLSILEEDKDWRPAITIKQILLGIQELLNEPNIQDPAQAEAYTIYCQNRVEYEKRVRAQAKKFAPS
p97 confirm: confirmation of human p97 ATPase inhibitors. shares compounds with p97 inhibitor. recombinant p97 ATPase, Kinase-Glo ATP luminescence. inhibition, % at 8 µM. hit rate 44% among 760;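 active means percent inhibition of p97 ATPase above a set limit, the primary screen's mean plus 3 SD, cut at about 15% in these data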
Of the large screens only hits and unclear results are named; the others gave an inactive call (follow-up assays come after a bar, where shown); ! = not confirmed by another sample. An excerpt weighted towards active compounds, which were near 2.5% of everything screened.

CC1=NN(c2ccc(C)c(C)c2)C(=O)/C1=C/c1ccc2c(c1)n(C)c(=O)n2C	p97 inhibitor 24.9, SUMO HTRF inh 85.4 | p97 confirm inactive
CN(C)C(=O)Nc1ccccc1	none (no result: G6PDH counter)
COc1ccc2nc3ccccc3nc2c1N	p97 inhibitor 26 (no result: G6PDH counter) | p97 confirm inactive
COc1ccc(C2c3sc(=O)[nH]c3SC3C(=O)N(c4ccccc4)C(=O)C32)cc1 (centres undefined)	none
Oc1ccc(Br)cc1/C=N/Nc1ncc(-c2ccccc2)cn1	none
CC1CCN(S(=O)(=O)CCNC(=O)c2ccc3c(c2)OCO3)CC1	none (no result: PHOSPHO1 inh, p97 inhibitor, PfM18AAP inh, G6PDH counter, SUMO HTRF inh)
CCOc1ccc(NC(=O)CN2C(=O)COc3ccc(S(=O)(=O)N4CCCCC4)cc32)cc1	none (no result: p97 inhibitor, G6PDH counter, SUMO HTRF inh)
N#CC1=C(N)Oc2cc(Nc3ccccc3)ccc2C1c1ccncc1 (centres undefined)	p97 inhibitor 20 | p97 confirm 33
CC1(C)Oc2ccc3ccc(=O)oc3c2-c2cn[nH]c21	none
Cc1nnc2sc(SCC(=O)N3CCCCC3)nn2c1=O	none (no result: p97 inhibitor, G6PDH counter)
COc1ccc(NC(C)=O)cc1CP(=O)(c1ccccc1)c1ccccc1	none (no result: p97 inhibitor, G6PDH counter)
COc1ccc(S(=O)(=O)O/N=C2\CCCc3ccccc32)cc1	p97 inhibitor 18 | p97 confirm inactive
Cc1ccc(C(=O)c2sc(Nc3ccccc3)c(C#N)c2N)cc1	none
CSC1=NSC2=NC(=O)/C(=C\c3coc4ccccc4c3=O)C(=N)N12	none
FC(F)(F)c1nnc2c(Sc3ccccn3)nc3ccccc3n12	p97 inhibitor 19 | p97 confirm inactive
NC(=O)N/N=C/c1cc(Br)ccc1OC(=O)c1ccccc1	p97 inhibitor 15.7 | p97 confirm 22.8
Cc1ccc(-c2nc3c(c(=O)c4ccccc4n3C)c(=O)n2Cc2ccco2)cc1	p97 inhibitor 48 (no result: G6PDH counter) | p97 confirm 17
CCC(C)(C(=O)NC1CCCCC1)N(Cc1ccco1)C(=O)CNC(=O)c1ccccc1 (centres undefined)	none
CCC(C)n1c(NC(=O)c2ccccc2)c(C#N)c2nc3ccccc3nc21 (centres undefined)	p97 inhibitor 27 (no result: SUMO HTRF inh) | p97 confirm inactive
CC(=O)Nc1cccc(-c2nc3ccc(NC(C)=O)cc3s2)c1	p97 inhibitor 15.7 | p97 confirm inactive
CC(OC(=O)/C(C#N)=C/c1ccco1)C(=O)N(C)c1ccccc1 (centres undefined)	none (no result: PHOSPHO1 inh, p97 inhibitor, PfM18AAP inh, G6PDH counter, SUMO HTRF inh)
O=C(CS(=O)(=O)c1ccccc1)c1cc2ccccc2oc1=O	none (no result: p97 inhibitor, G6PDH counter)
CCC(=O)NC1=C(Cl)C(=O)C(NC(=O)CC)=C(Cl)C1=O	p97 inhibitor 19, SUMO HTRF inh 76 (no result: G6PDH counter, HDAC3 inh) | p97 confirm inactive
CCCN1C(=O)SC(CC(=O)Nc2ccccc2)C1=O (centres undefined)	none
O=C(OCc1ccc(F)cc1)c1ccc2c(c1)-c1ccccc1C2=O	none
CC(=O)Nc1cc(OC(C)=O)c2nonc2c1OC(C)=O	p97 inhibitor 30, G6PDH counter 59, SUMO HTRF inh 101 | p97 confirm 32
COc1ccccc1-c1noc2ncnc(Nc3ccc4c(c3)OCO4)c12	none (no result: p97 inhibitor, G6PDH counter)
O=C1N=C2N(CCN3CCCCC3)c3ccccc3N2/C1=C\c1ccc([N+](=O)[O-])o1	none (no result: HDAC3 inh)
CN(C(=O)CSc1nc2scc(-c3ccccc3)c2c(=O)[nH]1)c1ccccc1	none (no result: PHOSPHO1 inh, p97 inhibitor, PfM18AAP inh, G6PDH counter, SUMO HTRF inh)
O=C(COC(=O)c1ccc2c(c1[N+](=O)[O-])C(=O)c1ccccc1C2=O)NC1CC1	p97 inhibitor 23.1, G6PDH counter 55.3 | p97 confirm 29.3
Nc1cccc2cnccc12	p97 inhibitor 16.0 | p97 confirm inactive
COc1ccccc1Nc1nc(NCc2ccco2)nc(N)c1[N+](=O)[O-]	p97 inhibitor 16 (no result: G6PDH counter) | p97 confirm 21
CC1=Nc2ccccc2/C1=C/c1c(N)n2c(S(=O)(=O)CC(C)C)nsc2nc1=O	p97 inhibitor 18 (no result: HDAC3 inh) | p97 confirm 39
CN(CC(=O)N1CCN(c2ccccc2)CC1)C1CCCc2ccccc21 (centres undefined)	none (no result: p97 inhibitor, G6PDH counter)
CCC(=O)Nc1ccc(Br)c(Cl)c1	p97 inhibitor 16 | p97 confirm inactive
O=C(O)CCC(=O)c1ccc2ccc3cccc4ccc1c2c34	p97 inhibitor 19.4 (no result: G6PDH counter) | p97 confirm 24.9
O=C(O)c1cc(-c2c[nH]c3ccccc23)nc2cc3ccccc3cc12	p97 inhibitor 27 (no result: G6PDH counter) | p97 confirm 27
CC1CCCC(NCC(O)COC(c2ccc(F)cc2)c2ccc(F)cc2)C1C (centres undefined)	p97 inhibitor 15.2 | p97 confirm inactive
c1ccc2c(c1)[nH]c1nc(SCCN3CCOCC3)nnc12	none
NCCNc1ccc([N+](=O)[O-])c(NC2CC2)c1	p97 inhibitor 17 | p97 confirm inactive
c1ccc(CSc2nc3ccccc3[nH]2)cc1	none (no result: G6PDH counter)
CC1=NN(c2ccc(C)cc2C)C(=O)C1C(c1cccc(O)c1)C1C(=O)N(c2ccc(C)cc2C)N=C1C (centres undefined)	p97 inhibitor 22.6 | p97 confirm inactive
CCOC(=O)c1sc2nc3c(SCCC#N)cc(C(=O)c4cc(F)ccc4O)cn3c(=O)c2c1C	none
COC(=O)[C@H](CC(C)C)N(Cc1ccccc1)S(=O)(=O)N(Cc1ccccc1)[C@@H](CC(C)C)C(=O)OC	none (no result: PHOSPHO1 inh, p97 inhibitor, PfM18AAP inh, G6PDH counter, SUMO HTRF inh)
Cc1ccc(-c2ccc(=O)n(CCC(=O)N3CCN(c4cccc(C)c4)C(C)C3)n2)cc1 (centres undefined)	none (no result: PHOSPHO1 inh, p97 inhibitor, G6PDH counter)
Cc1ccc(C(=O)c2c(C)oc3c2C(=O)C(=O)c2ccccc2-3)cc1	p97 inhibitor 22, G6PDH counter 63, SUMO HTRF inh 92 | p97 confirm 20
CC(C)(C)C(=O)/C=C(\N)c1ccncc1	none
Cn1c2ccccc2c(=O)c2c(=O)n(Cc3ccco3)c(-c3ccc(F)cc3)nc21	p97 inhibitor 46 (no result: G6PDH counter) | p97 confirm 17
CC(C)Cn1c(C23CC4CC(CC(C4)C2)C3)n[nH]c1=S	none (no result: PHOSPHO1 inh, p97 inhibitor, G6PDH counter)
CN1c2ccccc2C(C)(C)C12C=Nc1c(cc(N3CCOCC3)c3ccccc13)O2 (centres undefined)	p97 inhibitor 29.4 (no result: HDAC3 inh) | p97 confirm inactive
COc1cc(/C=c2\sc3n(c2=O)C(c2ccccc2)C(c2ccccc2)=NN=3)ccc1O (centres undefined)	p97 inhibitor 16.2 | p97 confirm inactive
COc1ccc(/C=C2/C(=O)N(Cc3ccccc3)N=C2C)cc1	p97 inhibitor 33 | p97 confirm inactive
CC(=O)N(/N=C1\Sc2ccccc2C1=O)c1cccc(C)c1	p97 inhibitor 15 | p97 confirm 24
Cc1ccc(NC(=O)CCCNC(=O)c2ccc(Cl)cc2)c(O)c1	none (no result: p97 inhibitor, G6PDH counter)
CC(C)OC(=O)CSc1n[nH]c(-c2cccnc2)n1	p97 inhibitor 15 | p97 confirm inactive
CCNC(=O)Oc1ccc[nH]c1=O	p97 inhibitor 17.1, SUMO HTRF inh 88.3 (no result: G6PDH counter) | p97 confirm inactive
NC(=S)NNc1cccc2cccnc12	p97 inhibitor 16, SUMO HTRF inh 92 | p97 confirm inactive
O=C(OCc1ccccc1)C1=[N+]([O-])OC(C(=O)OCc2ccccc2)C1c1c[nH]c2ccccc12 (centres undefined)	p97 inhibitor 28 | p97 confirm 36
COc1ccc(CC(=O)NC(C)c2ccc(S(N)(=O)=O)cc2)cc1S(=O)(=O)N1CCOCC1 (centres undefined)	none (no result: p97 inhibitor, G6PDH counter)
